Source: PubChem
DT40 TDP1 no CPT: qHTS for Inhibitors of human tyrosyl-DNA phosphodiesterase 1 (TDP1): qHTS in cells in absence of CPT; DT40 Tdp1-/- hTDP1 cells, no CPT, ATP luminescence, 48 h; Potency, µM (top dose mostly 46.2 µM), for inactives: top-dose activity change, negative = growth inhibition, hits mostly inhibitors; 420,000 compounds, 15% hits; further: potency means the concentration at half of the fitted maximal effect; nearly all actives have a fitted effect of over 55% in size
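Cells were dispensed at 400 per well, compounds added by pin tool, plates incubated ≥48 hr at 37 °C, then CellTiter-Glo added for 30 min at room temperature before luminescence reading. Line: DT40 Tdp1-/- complemented with hTDP1; camptothecin omitted.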
DT40 TDP1 CPT: DT40-hTDP1 cell growth loss with CPT. chicken DT40 Tdp1-/-;hTDP1 cells + 20 nM CPT, ATP luminescence, 48 h. 420,000 compounds, 12% hits. Potency, µM (highest dose often 46.2 µM), for the others: at the top dose activity change, negative = growth inhibition, most hits filed as inhibitors; further: potency means the concentration at half of the fitted maximal effect; nearly all actives have a fitted effect of over 55% in size
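Cell growth measured by CellTiter-Glo luminescence after a minimum 48 h, 37 C compound exposure with 20 nM CPT in Tdp1-knockout DT40 cells stably expressing hTDP1, seeded 400/well; qHTS titration format.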
HT1080NT lethal: kills 2HG-producing HT-1080-NT fibrosarcoma cells; Potency, µM (series often up to 46.1 µM), without a hit: top-dose activity, negative = less viability, usual class: cytotoxic; 360,000 compounds, 1.6% hits; HT-1080-NT fibrosarcoma viability, CellTiter-Glo ATP luminescence, 48 h;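 further: NT is the 2HG producing partner of a matched IDH1 knockdown line; potency means the concentration at half of the fitted maximal effect; 0% = DMSO-treated cells and -100% = media-only wells without cells; nearly all actives have a fitted effect of over 55% in size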
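Fibrosarcoma NT cells, 750 per well in 5% FBS RPMI, were exposed to compound for 48 hours. Viability: CellTiter-Glo luminescence.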
IL-1B inflam inh: blocks inflammasome-driven IL-1 beta release. THP-1 LPS/ATP IL-1B secretion, AlphaLISA, 16 h; stronger effect = lower value. activity change, % at 57.5 µM. AID 743279. 360,000 compounds, 4.7% hits; in the data active means activity change below about -50%; inconclusive means mostly about -30% to -49%
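Secreted IL-1B measured by AlphaLISA bead assay after 16 h compound exposure of THP-1 cells; compounds (final up to 57.5 uM) added 1 h before LPS (250 ng/mL) and ATP (1.25 mM) stimulation; lower signal means less secretion.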
HT1080 IDH1KD tx: toxicity to HT-1080 IDH1 knockdown cells (counter line) | HT-1080 IDH1 knockdown viability, ATP luminescence, 48 h | Potency, µM (series often up to 46.1 µM), without a hit: top-dose activity, negative = toxicity, actives largely listed as cytotoxic | 360,000 compounds, 2% hits;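 further: potency means the concentration at half of the fitted maximal effect; 0% = DMSO wells and -100% = cell-free medium wells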
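In this qHTS, HT-1080 cells depleted of IDH1 are exposed for 48 h at 37 °C to compound titrations. Toxicity is scored from CellTiter-Glo luminescence, with DMSO as full viability and medium alone as none.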
Numbers without * were called inactive; ? = inconclusive; nt = no result shown. Rows were chosen to be rich in hits. Some 19% of all compounds tested hit in one or more screens of this group. Unless noted, the call rests on the fitted dose curve; in most records, active means well fitted curve in the direction sought with a large enough effect; inconclusive means small, poorly fitted or top-dose-only effect, or another doubt; inactive means no such curve, though single readings can be large; an effect the other way counts as inactive or inconclusive. Unless noted, on the % scale 0 is the no-effect control and ±100 the full control effect.

SMILES	DT40 TDP1 no CPT	DT40 TDP1 CPT	HT1080NT lethal	IL-1B inflam inh	HT1080 IDH1KD tx
CCOC(=O)c1sc(NC(=O)C2c3ccccc3Oc3ccccc32)c(C#N)c1C	16µM*	12µM*	nt	nt	nt
CN1/C(=C\C=C2/SC(=S)NC2=O)C(C)(C)c2ccccc21	5.8µM*	8.2µM*	-4%	27	-11%
Cc1ccc(C)c(NC(=O)C(Cc2ccccc2)n2cccc2)c1 (stereo not drawn)	16µM*	?	nt	nt	nt
CC1CCN(c2oc(-c3ccco3)nc2S(=O)(=O)c2ccccc2)CC1	?	-8%	-23%	-53*	-27%
Cc1ccc(C)c(NC(=O)CSc2n[nH]c(-c3ccccn3)n2)c1	18µM*	23µM*	-21%	60	?
O=c1[nH]c(SCc2nc3ccccc3c(=O)n2-c2ccccc2C(F)(F)F)nc2ccccc12	?	16µM*	-7%	-81*	-14%
CC(Oc1cc2oc(=O)c3c(c2cc1Cl)CCC3)C(=O)NCCCN1CCOCC1 (stereo not drawn)	-22%	-2%	7%	20	8%
Cc1c(CCNC(=O)c2c(F)cccc2F)sc2nc(-c3ccc(F)cc3)nn12	?	-30%	nt	nt	nt
CC(C)Oc1ccc(C(=O)CCN2CCCCC2)cc1	?	?	-5%	-30	1%
Cc1ccc(-n2ncc(C(=O)N3CCC(c4ccccc4)C3)c2C2CCN(C(=O)OC(C)(C)C)CC2)cc1 (stereo not drawn)	23µM*	15µM*	nt	nt	nt
CC1CCCC(NC(=O)COC(=O)CCSc2ccccc2)C1C (stereo not drawn)	-4%	23%	-6%	-6	16%
Cc1ccc(/C=C2\SC(=O)N(CCC(=O)N3CCN(C)CC3)C2=O)cc1	23µM*	18µM*	-13%	-14	-10%
Cc1ccc(C)c(N2CCN(c3nc4ccccc4n4c(C)nnc34)CC2)c1	-4%	0%	nt	nt	nt
Cc1ccc2cc3c(=O)n(C)cc(C=O)c3nc2c1	5%	-1%	-2%	44	16%
COC(=O)C1(CC2CC(c3ccncc3)=NO2)CCN(C(=O)OC(C)(C)C)CC1 (stereo not drawn)	21µM*	?	8%	8	6%
Cc1ccc(S(=O)(=O)N2CCN(C(=O)c3ccc(N4CCCCC4)c([N+](=O)[O-])c3)CC2)cc1	-17%	?	14%	-62*	5%
CCOc1ccc(NC(=O)c2nc(S(=O)(=O)Cc3ccccc3)ncc2Cl)cc1	0.4µM*	0.32µM*	nt	nt	nt
COc1ccccc1N(CC(=O)NCCSCc1ccccc1)S(=O)(=O)c1ccccc1	23µM*	?	-1%	-20	-12%
COc1ccc(CCNC(=O)c2cccc(-n3c(C)nc4cccnc43)c2)cc1OC	?	-21%	nt	nt	nt
Cc1ccc(CNC(=O)CCCCCn2c(=O)[nH]c3ccccc3c2=O)cc1	0.82µM*	0.65µM*	nt	nt	nt
O=C(Cn1c(=O)c2cccn2c2ccc(F)cc21)N1CCN(c2ccccc2)CC1	-15%	-12%	nt	nt	nt
Cc1ccc(CNC(=O)C(=O)NCC2OCCN2S(=O)(=O)c2ccc(Cl)cc2)cc1 (stereo not drawn)	?	?	-11%	1	-26%
CCCCN1C(=O)C(CC(=O)NC(c2ccccc2)c2ccccc2)CC(C(=O)N(C(C)C)C(C)C)=C1C (stereo not drawn)	21µM*	23µM*	-3%	-29	7%
CCCn1c(=O)c2sccc2n2c(CCCC(=O)Nc3ccccc3F)nnc12	?	0%	nt	nt	nt
COc1ccc(OC)c(NC(=O)C2CCN(C(=O)C3CC(=O)N(c4ccc(C)cc4)C3)CC2)c1 (stereo not drawn)	?	-8%	-6%	-9	1%
SMILES	DT40 TDP1 no CPT	DT40 TDP1 CPT	HT1080NT lethal	IL-1B inflam inh	HT1080 IDH1KD tx
COc1ccc(-c2ccc([C@H]3[C@H]4C=CC[C@@H](C)[C@@H]4C(=O)N3Cc3ccccc3)c(F)c2)cc1C	15µM*	15µM*	-15%	11	-7%
Cc1cc(C)c2c3c(cn2n1)c(=O)n(C)c(=O)n3C	1%	-6%	14%	-15	7%
CC(C)Nc1nc(NCCOc2ccccc2Cl)c2sc(-c3ccccc3)cc2n1	6.5µM*	6.5µM*	?	-103*	?
O=C(CSc1nncc(=O)[nH]1)NCc1ccccc1	?	21µM*	25%	6	?
CN(Cc1cnc2nc(N)nc(N)c2n1)c1ccc(C(=O)NC(CCC(=O)O)C(=O)O)c2ccccc12 (stereo not drawn)	0.052µM*	0.092µM*	?	24	0.0058µM*
C=CCN(c1ccccc1)S(=O)(=O)c1ccc2c(c1)N(C(C)=O)CCO2	4%	-25%	17%	83	2%
CCC(=O)Nc1nonc1-c1nc2ccccc2n1CCC(C)C	9.2µM*	?	-22%	-9	?
O=C(COc1coc(CN2CCN(c3ccc(F)cc3)CC2)cc1=O)NC1CCCCC1	7.3µM*	?	-1%	0	-11%
COc1cc(/C=N/NC(=O)Cc2ccc(Br)cc2)cc(OC)c1O	-24%	8%	?	16	-28%
CCc1ccc(-c2nc(CS(=O)CC(=O)NCc3ccccc3)c(C)o2)cc1 (stereo not drawn)	-15%	-5%	-8%	15	-7%
CC(C)(C)[C@@H]1COC(=O)[C@@H](Cc2ccc(F)cc2)CC/C=C\C[C@@H](CC(=O)N(CCO)Cc2ccccc2)C(=O)N1	?	23µM*	0%	-18	0%
CC(C)C[C@H](NC(=O)CNC(=O)[C@H](Cc1ccc(O)cc1)NC(=O)[C@H](CO)NC(=O)[C@H](Cc1c[nH]c2ccccc12)NC(=O)[C@H](Cc1cnc[nH]1)NC(=O)[C@@H]1CCC(=O)N1)C(=O)N[C@@H](CCCN=C(N)N)C(=O)N1CCC[C@H]1C(=O)NCC(N)=O (stereo in doubt)	-4%	0%	nt	nt	nt
CC1CN(S(=O)(=O)c2ccc(NC(=O)c3cc(-c4ccccc4O)n[nH]3)cc2)CC(C)O1 (stereo not drawn)	?	21µM*	?	-51*	?
CCN(CC)CCn1c(=N)n(CCO)c2ccccc21	-13%	-17%	12%	-1	6%
COc1ccc(-c2cc(=O)oc3c(C)c(OC(C)C(C)=O)ccc23)cc1 (stereo not drawn)	?	?	-15%	?	-18%
N#Cc1c(N)n(-c2ccccc2)c(=O)c2cc([N+](=O)[O-])ccc12	?	?	7%	4	13%
COc1cc2c(C=O)c3c4c(cc(OC)c(OC)c4c2cc1OC)CCN3C	12µM*	12µM*	nt	nt	nt
COCCN1C(=O)c2ccccc2C(C(=O)NCCCN2CCCC2)C1c1c[nH]c2ccccc12 (stereo not drawn)	26µM*	?	11%	3	12%
CC1CCC2(CC1)NC(=O)N(CC(=O)NC(=O)Nc1ccc3c(c1)OCCO3)C2=O (stereo not drawn)	-17%	-13%	-10%	-10	1%
CC(C)c1nc(SCC(=O)Nc2ccc3c(c2)OCCO3)c2c(=O)n(C)c(=O)n(C)c2n1	?	?	1%	10	4%
